Measurements from PubChem BioAssay AID932 (The Scripps Research Institute Molecular Screening Center, 2007).
The whole screen tested about 200,000 compounds, of which about 5,100 (2.5%) were called active. The list comes from a sample in which actives are over-represented; it also holds similar structures and randomly drawn compounds. Values without a mark were called inactive.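 The calls were made as follows: active = activation above the screen-wide mean activation plus 3 SD (cut at about 130% in these data); inactive = the rest.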

Experiment: potentiators of IFN-gamma driven STAT1 reporter – cell-based, HTS, luciferase reporter, primary screen (AID 932);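 also: raw ratio to IFN-gamma control signal so 100% means no change and 0% no light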
Details: NIH 3T3 STAT1-luciferase reporter, luminescence, at 5.5 µM, hits give high values, 100% = IFN-gamma alone, no compound

Structure (SMILES)	activation (% of control)
COc1ccc(CNC(=O)CN2CCC(n3nnc4cc(F)ccc43)CC2)cc1	88.1%
CCOc1ccc(CCN2C(=O)c3cccnc3C2=O)cc1OCC	96.9%
Clc1cccc(CN2COc3c(cc(Cl)c4cccnc34)C2)c1	94.3%
C/C(=C/C(=O)N1CCN(C)CC1)C(=O)O	88.6%
COc1ccc(-n2ncc3c(N4CCCc5ccccc54)ncnc32)cc1	187% (active)
COc1ccc(-c2csc(N3CCN(Cc4ccc5c(c4)OCO5)CC3)n2)cc1	101%
Cc1c(Br)ccc(NC(=O)COc2ccccc2C(N)=O)c1C	97.9%
Cc1nc(N)c(Br)c(C)c1Br	96.7%
CCn1c(SCC(=O)N(C)C2CCS(=O)(=O)C2)nnc1-c1cccs1 (stereo unspecified)	97.1%
Cc1cccc(C)c1NC(=O)C(c1ccccc1)N1CC(=O)Nc2ccccc21 (stereo unspecified)	94.6%
COc1ccccc1-c1nc(SC)n[nH]1	103%
CC(=O)Nc1ccc(OCC(=O)NCc2ccc(C)cc2)cc1	95.8%
CCc1ccc2c(c1)C(c1ccc([N+](=O)[O-])cc1)=NNC(c1ccccc1)=N2	95.2%
Cc1ccoc1C(=O)Nc1cccc(Oc2ccccc2)c1	137% (active)
CNC(=O)c1ccc(NC(=O)c2cccc(C(F)(F)F)c2)cc1	98.4%
COc1ccc(/C(N)=N/OC(=O)Oc2ccccc2)cc1	98.3%
Cn1ncc(N2CCN(S(=O)(=O)c3ccc(Br)cc3)CC2)c(Cl)c1=O	110%
COC(=O)C1=C(C(=O)OC)C(c2cc([N+](=O)[O-])ccc2O)c2sc(=O)[nH]c2S1 (stereo unspecified)	98.4%
Cc1occc1C(=O)NNC(=S)NCC(C)C	102%
O=C(N/N=C/c1ccc2c(c1)OCO2)c1ccc(Cn2cc([N+](=O)[O-])cn2)o1	109%
O=C(O)Cc1ccc(NC(=O)c2cccs2)cc1	89.8%

Structure (SMILES)	activation (% of control)
CC1CN(S(=O)(=O)c2ccc(C(=O)NN3CCN(C)CC3)cc2)CC(C)O1 (stereo unspecified)	100%
CCCOc1ccc(NC(=O)C2OC3OC(C)(C)OC3C3OC(C)(C)OC23)cc1 (stereo unspecified)	95.5%
CC(C)CC(=O)N/C(N)=N/c1nc2ccccc2s1	123%
Cc1ccc(/C=C/C(=O)Nc2cc(S(=O)(=O)N3CCCCCC3)ccc2OCC(F)(F)F)o1	139% (active)
COc1ccc2c(c1)CCc1c(C(=O)N3CCCC3)noc1-2	131% (active)
N#CCC(=O)N/N=C/c1ccc(SCC(=O)Nc2ccccc2)o1	108%
O=C(OCc1ccc(Br)cc1)c1cccc(-c2nnc(-c3ccccc3)o2)c1	112%
S=C(Nc1ccc(Br)cc1Cl)NC1CCN(Cc2ccccc2)CC1	100%
Cc1cccc(-n2cnc(C(=O)Nc3cccnc3)c2)n1	140% (active)
Cn1cc(/C=C/c2nc3ccccc3c(=O)n2-c2cccc([N+](=O)[O-])c2)c2ccccc21	85.4%
O=C(NC1CCCC1)C(NS(=O)(=O)c1ccc(Br)s1)c1ccccc1 (stereo unspecified)	94.7%
Cc1nn(C)c(C)c1CN(C(=O)CCc1nnc(Cc2c[nH]c3ccccc23)o1)C(C)C	99.9%
COc1ccc(S(=O)(=O)N2CCN(C(=O)c3cc(C)oc3C)CC2)cc1	90.8%
COc1ccc(-c2csc(Nc3ccccn3)n2)cc1	110%
CN(C)c1ccc(/C=N/Nc2cc(N3CCOCC3)nc(N3CCOCC3)n2)cc1	104%
Cc1ccc(O)c(CCc2ccccc2)n1	104%
Cc1nc2ccc(C(=O)O)cc2[nH]1	96.9%
O=C(c1ccc2c(c1)N(Cc1ccc(F)cc1)C(=O)c1ccccc1S2(=O)=O)N1CCN(c2ccccn2)CC1	97.5%
CC(C)C(=O)Nc1cccc(NC(=O)c2ccc([N+](=O)[O-])cc2Cl)c1	112%
c1ccc2[nH]c(NCCN3CCOCC3)nc2c1	99.9%
CCn1ncc(CNC(=O)C2(C)CC2(Br)Br)c1C (stereo unspecified)	90%

Structure (SMILES)	activation (% of control)
Cc1ccc(C)c(NC(=O)CCC(=O)NNC(=O)c2cccs2)c1	101%
CC1=CC2=NC(=O)CC(C)(C(=O)N(CC(=O)NC(C)(C)C)Cc3ccccc3)N2C=C1 (stereo unspecified)	106%
O=C(NCc1cccs1)c1cc(-c2ccccn2)nc2ccc(Br)cc12	106%
CCOC(=O)Cc1csc(NC(=O)COc2ccc3c(C)cc(=O)oc3c2)n1	102%
CC(=O)c1cccc(CN2CCC(CO)(Cc3ccccc3)CC2)c1	96%
COCCOC(=O)c1c(C)oc2cc(Br)c(OCC(N)=O)cc12	94.5%
O=C(N1CCCC1)C12CC3CC(C1)CC(C(=O)N1CCCC1)(C3)C2	99.8%
CC1CCC(NC(=O)C2c3ccccc3C(=O)N2Cc2ccc3c(c2)OCO3)CC1 (stereo unspecified)	89.6%
O=C1C(C=NCC2CCCO2)=C(O)c2ccccc21 (stereo unspecified)	137% (active)
Cc1cccc(NC(=O)Nc2cccc(Oc3c(F)c(F)c(F)c(F)c3F)c2)c1	101%
Nc1ccc(SCCN2C(=O)c3ccccc3C2=O)cc1	129% (active)
O=C(NC1CC1)c1ccc(-c2ccccc2)cc1	131% (active)
COc1cc(/C=N/O)ccc1OCc1ccc([N+](=O)[O-])cc1	206% (active)
COc1ccc(-c2csc(Cc3nc(O)cs3)n2)cc1	221% (active)
COc1ccc(C2COC(=O)C2=N)c(NC(=O)c2ccccc2)c1 (stereo unspecified)	107%
N#Cc1ccccc1NC(=O)c1cccc(COc2ccc(Cl)cc2Cl)c1	132% (active)
Cc1ccccc1C(=O)Nc1ccc(N2CCCCCC2)cc1	141% (active)
CCN1CC(CN(C)Cc2nc(-c3ccc(Cl)cc3)no2)CC1=O (stereo unspecified)	96.3%
Cc1ccc(-c2csc(NC(=O)c3cnccn3)n2)cc1C	105%
